Giardia FBPA inh – qHTS Assay for Inhibitors of Fructose-1,6-bisphosphate Aldolase from Giardia Lamblia. AID 2451, 2010. Potency, µM (series often up to 59.6 µM), for inactives: at the highest dose activity, negative = inhibition, usual class: inhibitors. 290,000 tested, 0.71% active. A8B2U2. purified Giardia FBPA; also: potency is read from the fitted curve at half-maximal effect; % is scaled to controls: 0 for no effect and ±100 for the full control effect; nearly all actives have a fitted effect of over 55% in size
Target sequence (A8B2U2 whole entry, looked up): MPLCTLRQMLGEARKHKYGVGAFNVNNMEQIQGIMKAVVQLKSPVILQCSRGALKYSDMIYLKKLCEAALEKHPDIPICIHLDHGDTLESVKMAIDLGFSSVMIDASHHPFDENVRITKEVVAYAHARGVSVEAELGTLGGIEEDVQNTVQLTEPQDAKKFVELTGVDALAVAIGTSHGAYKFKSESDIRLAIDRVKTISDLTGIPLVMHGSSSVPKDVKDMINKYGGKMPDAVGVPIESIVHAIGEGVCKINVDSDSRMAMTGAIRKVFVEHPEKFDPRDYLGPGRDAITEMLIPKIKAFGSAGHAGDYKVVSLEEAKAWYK
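Giardia FBPA (40 nM reagent) was preincubated 10 min at RT with compound (up to 57.5 uM final), then substrate plus GAPDH/TPI/NAD/arsenate coupling system with diaphorase/resazurin was added; resorufin fluorescence (525/598 nm) was read after 20 min.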
RE007 growth inh – qHTS Assay for Inhibitors of the HIV-1 protein Vpr | S. pombe RE007 Vpr strain, BacTiter-Glo ATP luminescence, 24 h | Potency, µM (doses to about 92.2 µM), without a hit: at the highest dose activity change, negative = less growth, most hits filed as inhibitors | 360,000 tested, 0.21% active; active = well fitted falling curve with a large enough effect; inconclusive = small, poorly fitted or top-dose-only effect; inactive = no such curve, though single readings can be large or run the other way; also: potency is read from the fitted curve at half-maximal effect; % is scaled to controls: 0 for no effect and ±100 for the full control effect; nearly all actives have a fitted effect of over 50% in size
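Fission yeast RE007 carrying one integrated HIV-1 vpr copy, seeded at OD 0.01 in PMG+AL medium with 23 nL pinned compound. Grown 24 h at 30 degrees; viability read by BacTiter-Glo luminescence after 5 min.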
Tb PYK inh – qHTS of Trypanosoma Brucei Inhibitors; AID 624173, 2012; pyruvate kinase (Trypanosoma brucei), Q57TT1; 410,000 tested, 0.12% active; TbPYK enzyme, Kinase-Glo Plus ATP luminescence, 45 min; Potency, µM (titrated, usually from 76.8 µM), for the others: at the top dose activity, negative = inhibition, usual class: inhibitors; also: potency is read from the fitted curve at half-maximal effect; % is scaled to controls: 0 for no effect and ±100 for the full control effect; nearly all actives have a fitted effect of over 50% in size
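T. brucei PYK with substrate was exposed to pin-transferred compounds across a concentration series, then started with 130 uM ADP (final). After 45 min at room temperature, Kinase-Glo Plus luminescence was read, normalized and curve-fitted.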
Shiga inhibitor – A qHTS for Small Molecule Inhibitors of Shiga Toxin | inhibition, % at 38.7 µM | 290,000 tested, 9.2% active | Vero cells, Shiga toxin protein synthesis inhibition reporter | AID 2315, 2010; in the data active = inhibition mostly above about 28%, no sharp cut-off; inactive = mostly below about 43%; also: 0% is about no effect
CHX counter – Cycloheximide Counterscreen for Small Molecule Inhibitors of Shiga Toxin. AID 2314, 2010. 300,000 tested, 12% active. max response, %. cell reporter, cycloheximide protein synthesis inhibition counterscreen; in the data active = max response mostly above about 13%, no sharp cut-off; inactive = mostly below about 14%; also: read at 38.3 µM for the half of the compounds with a filed dose; 0% is about no effect
LmPK inh – qHTS Assay for Inhibitors of Leishmania Mexicana Pyruvate Kinase (LmPK); Potency, µM (series often up to 57.5 µM), inactives show top-dose activity change, negative = inhibition, hits mostly inhibitors; 290,000 tested, 0.37% active; purified LmPK, Kinase-Glo ATP luminescence, 1 h; Q27686; also: potency is read from the fitted curve at half-maximal effect; % is scaled to controls: 0 for no effect and ±100 for the full control effect
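Kinase-Glo luminescence read after 1 h RT reaction of 0.1 nM LmPK with 0.5 mM PEP and 0.1 mM ADP. Activity scaled between uninhibited and enzyme-free controls.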
An asterisk follows results filed as active; ? = inconclusive; / = not tested or not shown; [ ] = another dose, or the depositor's remark. This excerpt belongs to a sample that is enriched for hits. Unless noted, calls follow the shape of the dose curve; as a rule, active = well fitted curve in the direction sought with a large enough effect; inconclusive = small, poorly fitted or top-dose-only effect, or another doubt; inactive = no such curve, though single readings can be large; an effect the other way counts as inactive or inconclusive.

SMILES	Giardia FBPA inh	RE007 growth inh	Tb PYK inh	Shiga inhibitor	CHX counter	LmPK inh
C=CC1=C2C=C(C3CC3)N(CCCCO)C=C2C(=O)C(C)(OC(=O)c2ccco2)C1=O (configuration not stated)	?	/	/	/	/	-9%[11.5 µM]
COc1ccc(NC(=O)COC(=O)CCSc2ccccc2)cc1	/	1%	4%	/	/	/
Cc1cccc(OC(C)C(=O)Nc2nc(-c3ccncc3)cs2)c1 (configuration not stated)	/	3%	-14%	/	/	/
COc1ccc(/C(N)=N/OC(=O)Cc2ccccc2OC)cc1	1%	-23%	0%	36*	39*	1%
CCOc1ccc(NC(=O)CC2C(=O)N(c3ccccc3)C(=O)N2Cc2cccc(OC)c2)cc1 (configuration not stated)	/	/	5%	/	/	/
COc1ccc(-n2nc3ccc(N)cc3n2)cc1	/	-29%	-3%	/	/	/
CCOC(=O)Nc1ccc2c(c1)nc(CN1CCCCC1)n2C	-4%	/	/	31	23*	0%
N#Cc1cc2c(nc1SCC(N)=O)CCCCC2	7%	-18%	-6%	107	18*	0%
COc1ccc(Cc2nnc(NC(=O)c3cccc([N+](=O)[O-])c3)s2)cc1	-13%	-18%	-12%	32	23*	-1%
O=C(CC(c1ccco1)S(=O)(=O)c1ccccc1)c1ccc(F)cc1 (configuration not stated)	-1%	-7%	-7%	39*	25*	-10%
CCCOc1ccc(OCCSc2ncccn2)cc1	0%	?	-1%	81*	44*	-20%
COc1ccc(NC(=O)CC(=O)Nc2ccc(OC)cc2)cc1	/	3%	-1%	/	/	/
COc1ccc(-c2cc3nc(CCl)[nH]c(=O)c3s2)cc1	-9%	-12%	-15%	-4	-4	-19%
COc1cccc(N2CCN(C(=O)c3cc4c(s3)-c3c(C)cccc3OC4)CC2)c1	/	/	-12%	/	/	/
CCn1nnc2cc(C(=O)Nc3ccc(OC)cc3)ccc21	/	/	0%	/	/	/
O=C(Cc1cccc(Cl)c1)Nc1ccc(Br)cc1	-1%	-1%	-1%	26	17*	13%
Cc1cccc(OCCn2c(SCC(=O)O)nc3ccccc32)c1	/	/	-28%	/	/	/
O=C(Cn1cc(C(F)(F)F)ccc1=O)NCc1ccc(F)cc1	4%	1%	5%	36*	29*	-1%
Cc1ccccc1OCc1nc(-c2ccc(Br)o2)no1	-2%	-3%	2%	60	11	1%
CC1=C(C(=O)Nc2cccnc2)C(c2ccccc2)n2nc(SCc3ccccc3Cl)nc2N1 (configuration not stated)	/	/	-3%	/	/	/
Cc1c(F)cccc1NC(=O)C1CCCN1S(=O)(=O)c1ccc(F)cc1 (configuration not stated)	/	/	4%	/	/	/
c1ccc(CCn2cnc3ccccc32)cc1	-1%	-4%	-14%	25	29*	-2%
Cc1cc(C=C2C(=O)NC(=S)NC2=O)c(C)n1-c1ccc2c(c1)OCO2	-10%	22%	?	24*	39*	-25%
COc1ccc(N(C)C(=O)c2nc(-c3cccc(F)c3)n3c2CCCCC3)c(OC)c1	/	/	-1%	/	/	/
Oc1ccccc1/C=N/NC(=S)NC1CC2C=CC1C2 (configuration not stated)	16%	?	-21%	57*	35*	2%
SMILES	Giardia FBPA inh	RE007 growth inh	Tb PYK inh	Shiga inhibitor	CHX counter	LmPK inh
O=C(O)CCC(=O)N1CC=C(c2ccccc2)CC1	-5%	-8%	4%	79*	50*	-1%
COc1ccc(S(=O)(=O)n2ccc(-c3cnc(-c4ccccc4)s3)n2)cc1	-11%	-22%	-8%	37	17*	2%
CCN(CC)CCNC(=O)c1ccc(NC(=O)c2ccc(F)cc2)cc1	1%	-11%	3%	-4	4	5%
CC(C)NC(=O)NC(=O)COc1ccc(Br)cc1Br	15%	?	-3%	75*	130*	3%
O=c1cnc2cnc(Nc3ccccc3)nc2n1CCc1ccccc1	4%	/	/	/	/	/
O=C(Nc1nonc1-c1ccc(Cl)cc1)c1ccccc1F	/	/	3%	/	/	/
COc1ccc(-c2noc(CN3CCC(Cc4ccccc4)CC3)n2)cc1	1%	4%	-22%	-6	-2	-3%
COCC(C)n1c(C)cc(C(=O)CSc2nnnn2-c2ccc(O)cc2)c1C (configuration not stated)	-2%	-8%	12%	50*	29*	-1%
Clc1ccc(CSc2ccc(-c3cccnc3)nn2)cc1	-4%	14%	2%	33	27*	-4%
COC(=O)C1=C(C)NC(C)=C(C(=O)OC(C)C)[C@H]1c1cccc2nonc12	-2%[21.7 µM]	/	-5%[33.2 µM]	/	/	/
CCCCc1nc2cc(C(=O)N3CCCCC3COC)ccc2o1 (configuration not stated)	18%	6%	5%	87*	35*	1%
CCOc1ccc(/C=N/NC(=O)c2cccc3ccccc23)c(OCC)c1	3%	0%	-4%	-17	-2	8%
c1csc(CSc2nc3ccccc3s2)c1	-3%	-20%	-12%	136*	34*	-15%
Cc1ccc(NC(=O)Cn2c(=O)n(CCCS(=O)(=O)C3CCCCC3)c(=O)c3ccccc32)cc1F	/	/	12%	/	/	/
Fc1ccccc1C1CC(c2ccco2)=Nc2ccccc2S1 (configuration not stated)	?	25µM*	-14%	104*	49*	1%
COc1ccc(-c2nc3ccccn3c2C=O)cc1	0%	-15%	0%	70*	45*	-30%
NC(=NCc1ccco1)NC(=O)c1ccccc1	8%	-14%	5%	21*	27*	-1%
CCOC(=O)C1CCC(CN(Cc2cccc(Br)c2)S(=O)(=O)c2ccc(C)cc2)CC1 (configuration not stated)	/	/	0%	/	/	/
Cc1ccc(-c2nc(CSCC(=O)NCC3CCCO3)c(C)o2)cc1 (configuration not stated)	7%	15%	-4%	15	11	-2%
COc1cccc2oc3cc(C#CC4(O)CCCCC4)ccc3c(=O)c12	12%	0%	-8%	58*	35*	0%
O=C(OCC(=O)N1CCc2ccccc21)c1cccnc1	0%	2%	5%	45*	33*	-12%
Cc1ccc(/C=C2/CNC/C(=C\c3ccc(C)cc3)C2=O)cc1	-7%	/	/	86*	67*	/
O=C(NCCCO)c1nc2ccccc2s1	2%	3%	-15%	15	12	0%
O=C(NCc1n[nH]c(=S)n1-c1cccc(Cl)c1)c1ccc(S(=O)(=O)N2CCCCC2)cc1	-2%	-19%	?	-2	-3	12%
NNC(=O)c1cc2c(s1)-c1cc(Cl)ccc1SC2	-1%	-1%	-3%	39	28*	2%
COc1ccc(N2CCN(C(=O)c3cccn4c(=O)c5ccc(Cl)cc5nc34)CC2)cc1	/	/	4%	/	/	/
Cc1nn(-c2ccccc2)c(Cl)c1/C=N/NC(=O)c1ccccc1F	-1%	27%	0%	64*	37*	5%
COC(=O)C1=C(C)NC(C)=C([N+](=O)[O-])[C@@H]1c1ccccc1C(F)(F)F	?	/	/	-8	-1	/

Compound activity: PubChem, National Center for Advancing Translational Sciences (NCATS)
